# The full list was thinned out, with the strongest signals kept by preference.
# B1: Flo11 (Saccharomyces cerevisiae), P08640 (protein)
# chain: MQRPFLLAYLVLSLLFNSALGFPTALVPRGSSEGTSCNSIVNGCPNLDFNWHMDQQNIMQYTLDVTSVSWVQDNTYQITIHVKGKENIDLKYLWSLKIIGVTGPKGTVQLYGYNENTYLIDNPTDFTATFEVYATQDVNSCQVWMPNFQIQFEYLQGSAAQYASSWQWGTTSFDLSTGCNNYDNQGHSQTDFPGFYWNIDCDNNCGGTKSSTTTSSTSESSTTTSSTSESSTTTSSTSESSTTTSSTSESSTSSSTTAPATPTTTSCTKEKPTPPTTTSCTKEKPTPPHHDTTPCTKKKTTTSKTCTKKTTTPVPTPSSSTTESSSAPVPTPSSSTTESSSAPVTSSTTESSSAPVPTPSSSTTESSSAPVTSSTTESSSAPVTSSTTESSSAPVPTPSSSTTESSSAPVTSSTTESSSAPVTSSTTESSSAPVTSSTTESSSAPVTSSTTESSSAPVPTPSSSTTESSSAPVTSSTTESSSAPVPTPSSSTTESSSAPVTSSTTESSSAPVPTPSSSTTESSSAPAPTPSSSTTESSSAPVTSSTTESSSAPVPTPSSSTTESSSTPVTSSTTESSSAPVPTPSSSTTESSSAPVPTPSSSTTESSSAPAPTPSSSTTESSSAPVTSSTTESSSAPVPTPSSSTTESSSAPVPTPSSSTTESSSAPVPTPSSSTTESSSAPVTSSTTESSSAPVTSSTTESSSAPVPTPSSSTTESSSAPVPTPSSSTTESSSAPVPTPSSSTTESSSAPVTSSTTESSSAPVPTPSSSTTESSSAPVPTPSSSTTESSSAPVPTPSSSTTESSVAPVPTPSSSSNITSSAPSSTPFSSSTESSSVPVPTPSSSTTESSSAPVSSSTTESSVAPVPTPSSSSNITSSAPSSIPFSSTTESFSTGTTVTPSSSKYPGSQTETSVSSTTETTIVPTKTTTSVTTPSTTTITTTVCSTGTNSAGETTSGCSPKTVTTTVPTTTTTSVTTSSTTTITTTVCSTGTNSAGETTSGCSPKTITTTVPCSTSPSETASESTTTSPTTPVTTVVSTTVVTTEYSTSTKPGGEITTTFVTKNIPTTYLTTIAPTPSVTTVTNFTPTTITTTVCSTGTNSAGETTSGCSPKTVTTTVPCSTGTGEYTTEATTLVTTAVTTTVVTTESSTGTNSAGKTTTGYTTKSVPTTYVTTLAPSAPVTPATNAVPTTITTTECSAATNAAGETTSVCSAKTIVSSASAGENTAPSATTPVTTAIPTTVITTESSVGTNSAGETTTGYTTKSIPTTYITTLIPGSNGAKNYETVATATNPISIKTTSQLATTASASSVAPVVTSPSLTGPLQSASGSAVATYSVPSISSTYQGAANIKVLGNFMWLLLALPVVF
# Tests used:
# Experiment in all cases: glycan array binding signal (z-score within array); higher = stronger binding
# Conditions in all cases: glycan notation: IUPAC condensed, linker removed
# [1] = biological target: Fuc(a1-2)Gal(b1-3)GalNAc(b1-3)Gal
# How it was run: (§1)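 Glycan array data came from 3228 arrays in the Consortium for Functional Glycomics database, and only arrays with an available protein sequence were kept. Glycan names were put into IUPAC-condensed notation, and columns mapping to the same glycan were averaged. The binding signal is a within-array Z-score, averaged across arrays of one protein sequence run at different concentrations or buffers and across linkers. A negative Z-score can be read as non-binding.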
# [2] = biological target: Fuc(a1-2)Gal(b1-3)GlcNAc(b1-2)Man(a1-3)[Fuc(a1-2)Gal(b1-3)GlcNAc(b1-2)Man(a1-6)]Man(b1-4)GlcNAc(b1-4)[Fuc(a1-6)]GlcNAc
# How it was run: as §1
# [3] = biological target: Fuc(a1-2)Gal(b1-4)GlcNAc(b1-3)GalNAc
# How it was run: as §1
# [4] = biological target: Fuc(a1-2)Gal(b1-4)[Fuc(a1-3)]GlcNAc(b1-3)GalNAc
# How it was run: as §1
# [5] = biological target: Fuc(a1-2)[Gal(a1-3)]Gal(b1-3)GlcNAc
# How it was run: as §1
# [6] = biological target: Fuc(a1-2)[Gal(a1-3)]Gal(b1-3)GlcNAc(b1-2)Man(a1-3)[Fuc(a1-2)[Gal(a1-3)]Gal(b1-3)GlcNAc(b1-2)Man(a1-6)]Man(b1-4)GlcNAc(b1-4)GlcNAc
# How it was run: as §1
# [7] = biological target: Fuc(a1-2)[Gal(a1-3)]Gal(b1-4)[Fuc(a1-3)]Glc
# How it was run: as §1
# [8] = biological target: Fuc(a1-2)[GalNAc(a1-3)]Gal(b1-4)GlcNAc
# How it was run: as §1
# [9] = biological target: Fuc(a1-4)GlcNAc
# How it was run: as §1
# [10] = biological target: Gal(a1-3)Gal(b1-3)GlcNAc(b1-2)Man(a1-3)[Gal(a1-3)Gal(b1-3)GlcNAc(b1-2)Man(a1-6)]Man(b1-4)GlcNAc(b1-4)GlcNAc
# How it was run: as §1
# [11] = biological target: Gal(a1-3)Gal(b1-3)[Fuc(a1-4)]GlcNAc(b1-2)Man(a1-3)[Gal(a1-3)Gal(b1-3)[Fuc(a1-4)]GlcNAc(b1-2)Man(a1-6)]Man(b1-4)GlcNAc(b1-4)GlcNAc
# How it was run: as §1
# [12] = biological target: Gal(a1-4)GlcNAc
# How it was run: as §1
# [13] = biological target: Gal(a1-6)Glc
# How it was run: as §1
# [14] = biological target: Gal(b1-3)Gal(b1-4)GlcNAc
# How it was run: as §1
# [15] = biological target: Gal(b1-3)[Fuc(a1-4)]GlcNAc(b1-2)Man(a1-3)[Gal(b1-3)[Fuc(a1-4)]GlcNAc(b1-2)Man(a1-6)]Man(b1-4)GlcNAc(b1-4)GlcNAc
# How it was run: as §1
# [16] = biological target: Gal(b1-3)[Fuc(a1-4)]GlcNAc(b1-3)Gal(b1-3)[Fuc(a1-4)]GlcNAc
# How it was run: as §1
# [17] = biological target: Gal(b1-3)[GlcNAc(b1-6)]GalNAc
# How it was run: as §1
# [18] = biological target: Gal(b1-4)GlcNAc(b1-3)Gal(b1-4)[Fuc(a1-3)GlcNAc(b1-6)]Gal(b1-4)Glc
# How it was run: as §1
# [19] = biological target: Gal3S(b1-4)Glc
# How it was run: as §1
# [20] = biological target: Gal6S(b1-4)GlcNAc6S
# How it was run: as §1
# [21] = biological target: GalNAc(b1-3)GalNAc
# How it was run: as §1
# [22] = biological target: GalNAc(b1-4)GlcNAc(b1-2)Man(a1-3)[GalNAc(b1-4)GlcNAc(b1-2)Man(a1-6)]Man(b1-4)GlcNAc(b1-4)GlcNAc
# How it was run: as §1
# [23] = biological target: GlcNAc(a1-4)Gal(b1-4)GlcNAc(b1-3)Gal(b1-4)GlcNAc
# How it was run: as §1
# [24] = biological target: GlcNAc(a1-4)Gal(b1-4)GlcNAc(b1-3)Gal(b1-4)[Fuc(a1-3)]GlcNAc(b1-3)Gal(b1-4)[Fuc(a1-3)]GlcNAc
# How it was run: as §1
# [25] = biological target: GlcNAc(b1-2)Man(a1-3)[GlcNAc(b1-2)Man(a1-6)]Man(b1-4)GlcNAc(b1-4)[Fuc(a1-6)]GlcNAc
# How it was run: as §1
# [26] = biological target: GlcNAc(b1-2)[GlcNAc(b1-4)]Man(a1-3)[GlcNAc(b1-4)][GlcNAc(b1-2)[GlcNAc(b1-6)]Man(a1-6)]Man(b1-4)GlcNAc(b1-4)GlcNAc
# How it was run: as §1
# [27] = biological target: GlcNAc(b1-4)GlcNAc
# How it was run: as §1
# [28] = biological target: Man(a1-2)Man(a1-2)Man(a1-3)Man
# How it was run: as §1
# [29] = biological target: Man(a1-2)Man(a1-3)[Man(a1-2)Man(a1-6)]Man
# How it was run: as §1
# [30] = biological target: Man(a1-2)Man(a1-6)[Man(a1-3)]Man(a1-6)[Man(a1-2)Man(a1-2)Man(a1-3)]Man(b1-4)GlcNAc(b1-4)GlcNAc
# How it was run: as §1
# [31] = biological target: Neu5Ac(a2-3)Gal(b1-3)GalNAc6S
# How it was run: as §1
# [32] = biological target: Neu5Ac(a2-3)Gal(b1-4)GlcNAc6S
# How it was run: as §1
# [33] = biological target: Neu5Ac(a2-3)Gal(b1-4)[Fuc(a1-3)]GlcNAc(b1-3)Gal(b1-4)GlcNAc
# How it was run: as §1
# [34] = biological target: Neu5Ac(a2-3)Gal(b1-4)[Fuc(a1-3)]GlcNAc(b1-3)GalNAc
# How it was run: as §1
# [35] = biological target: Neu5Ac(a2-6)Gal(b1-4)GlcNAc(b1-3)Gal(b1-4)GlcNAc(b1-3)Gal(b1-4)GlcNAc
# How it was run: as §1
# [36] = biological target: Neu5Ac(a2-6)Gal(b1-4)GlcNAc(b1-3)Gal(b1-4)[Fuc(a1-3)]GlcNAc(b1-3)Gal(b1-4)[Fuc(a1-3)]GlcNAc
# How it was run: as §1
# [37] = biological target: Neu5Ac(a2-6)Gal(b1-4)GlcNAc6S
# How it was run: as §1
# [38] = biological target: Neu5Gc(b2-6)Gal(b1-4)GlcNAc
# How it was run: as §1
binder,measurement,setting,value
B1,glycan array binding signal (z-score),[1],4.03
same,glycan array binding signal (z-score),[2],0.319
same,glycan array binding signal (z-score),[3],1.35
same,glycan array binding signal (z-score),[4],5.39
same,glycan array binding signal (z-score),[5],-0.315
same,glycan array binding signal (z-score),[6],-0.389
same,glycan array binding signal (z-score),[7],-0.826
same,glycan array binding signal (z-score),[8],-0.692
same,glycan array binding signal (z-score),[9],0.442
same,glycan array binding signal (z-score),[10],0.723
same,glycan array binding signal (z-score),[11],0.122
same,glycan array binding signal (z-score),[12],-0.72
same,glycan array binding signal (z-score),[13],-0.453
same,glycan array binding signal (z-score),[14],0.164
same,glycan array binding signal (z-score),[15],-0.241
same,glycan array binding signal (z-score),[16],-0.512
same,glycan array binding signal (z-score),[17],-1.34
same,glycan array binding signal (z-score),[18],-1.05
same,glycan array binding signal (z-score),[19],0.09
same,glycan array binding signal (z-score),[20],0.193
same,glycan array binding signal (z-score),[21],-0.184
same,glycan array binding signal (z-score),[22],0.79
same,glycan array binding signal (z-score),[23],6.8
same,glycan array binding signal (z-score),[24],3.01
same,glycan array binding signal (z-score),[25],3.49
same,glycan array binding signal (z-score),[26],0.283
same,glycan array binding signal (z-score),[27],-0.781
same,glycan array binding signal (z-score),[28],7.09
same,glycan array binding signal (z-score),[29],-0.669
same,glycan array binding signal (z-score),[30],-1.08
same,glycan array binding signal (z-score),[31],-0.833
same,glycan array binding signal (z-score),[32],0.179
same,glycan array binding signal (z-score),[33],2.91
same,glycan array binding signal (z-score),[34],3.06
same,glycan array binding signal (z-score),[35],-0.252
same,glycan array binding signal (z-score),[36],0.359
same,glycan array binding signal (z-score),[37],-0.192
same,glycan array binding signal (z-score),[38],0.414

# — the supplement of paper PMC8728848
